Experiment [1] deals with Hepatocyte nuclear factor 3-beta (Homo sapiens) (UniProt Q9Y261). In words: ATG_FoxA2_CIS: Attagene CIS-FACTORIAL HepG2 Assay for human Forkhead box A2 (FOXA2) (AID 2282942). Particulars: HepG2 cis-reporter transcription factor activity, 24 h; actives raise or lower the signal. The method in brief:
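HepG2 transiently transfected with a multiplexed cis-promoter reporter library read endogenous FOXA2 activity. After 24 h compound exposure, reporter mRNA was quantified by RT-PCR, HpaI digestion and capillary electrophoresis. Bidirectional fit against DMSO.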

Experiment [2] deals with Heat shock factor protein 1 (Homo sapiens) (UniProt Q00613). In words: ATG_HSE_CIS: Attagene CIS-FACTORIAL HepG2 Assay for human Heat Shock Transcription Factor 1 (HSE) (AID 2282953). Particulars: HepG2 HSE cis-reporter, Attagene RNA transcription; actives raise or lower the signal. The method in brief: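 Read-out: fluorescence of reporter-specific RT-PCR fragments separated by capillary electrophoresis. HepG2 carrying transfected cis-element reporter units; 24 h dosing; activity fitted in both directions relative to DMSO baseline.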

A short description of experiment [3]: ATG_RORE_CIS: Attagene CIS-FACTORIAL HepG2 Assay for human RAR-related Orphan Receptor Element (RORE) (AID 2282959). Particulars: HepG2 Attagene cis-factorial RORE reporter, mRNA; actives raise or lower the signal. The method in brief:
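HepG2 cells carrying transiently transfected cis-regulated reporter units; RORE-driven reporter mRNA quantified 24 h post-dosing by RT-PCR, 6-FAM primer extension, HpaI digestion and capillary electrophoresis. Bidirectional fit versus DMSO.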

Experiment [4] can be described thus: ATG_Sox_CIS: Attagene CIS-FACTORIAL HepG2 Assay for human SRY-box transcription factor (SOX) (AID 2282960). Particulars: HepG2 Attagene cis-factorial SOX reporter, mRNA; actives raise or lower the signal. The method, boiled down:
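HepG2 cells transiently transfected with multiple cis-regulated reporter units, then dosed for 24 h. Reporter mRNA quantified by RT-PCR, fluorescent labelling, HpaI digestion and capillary electrophoresis; bidirectional fit versus DMSO.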

For experiment [5], the target named is Transcription factor Sp1 (Homo sapiens) (UniProt P08047). Kind of experiment: ATG_Sp1_CIS: Attagene CIS-FACTORIAL HepG2 Assay for human Specificity Protein 1 (Sp1) (AID 2282961). Particulars: HepG2 Sp1 cis-reporter transcription, actives raise or lower the signal. The method in brief:
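HepG2 cells transiently transfected with multiplexed cis-regulated reporter constructs, chemical exposure 24 h. Reporter mRNA quantified by RT-PCR with capillary electrophoresis; bidirectional fit relative to DMSO.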

Experiment [6] can be described thus: ATG_SREBP_CIS: Attagene CIS-FACTORIAL HepG2 Assay for human Sterol Regulatory Element Binding (SREBP) (AID 2282962). Particulars: HepG2 Attagene cis-factorial SREBP reporter, mRNA; actives raise or lower the signal. The method in brief: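 Endogenous factor activity is measured in HepG2 through multiplexed reporter units under cis-element control. Following a 24 h incubation, reporter transcripts are reverse-transcribed, PCR-amplified and sized by capillary electrophoresis; activity is fitted in both directions relative to DMSO.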

Experiment [7] has as its target Signal transducer and activator of transcription 3 (Homo sapiens) (UniProt P40763). Kind of experiment: ATG_STAT3_CIS: Attagene CIS-FACTORIAL HepG2 Assay for human Signal Transducer and Activator of Transcription 3 (STAT3) (AID 2282963). Particulars: HepG2, Attagene cis-factorial STAT3 reporter transcription; actives raise or lower the signal. The method in brief:
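HepG2, MRTU-transfected, 24 h dosing. RNA → RT → PCR → FAM label → HpaI → CE. Bidirectional fit vs DMSO.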

The nature of experiment [8]: ATG_TA_CIS: Attagene CIS-FACTORIAL HepG2 Assay for human TA Basal Promoter (AID 2282964). Particulars: HepG2 Attagene CIS-factorial TA basal promoter reporter; actives raise or lower the signal. The method, boiled down: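 Transfected HepG2, 24 h compound exposure; RNA → RT-PCR → FAM primer extension → HpaI cut → CE fluorescence. Gain/loss-of-signal fitted against DMSO negative control. Background-control readout.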

Experiment [9] can be described thus: ATG_TCF_b_cat_CIS: Attagene CIS-FACTORIAL HepG2 Assay for human T-Cell-Factor with beta-catenin (TCF/b-cat) (AID 2282965). Particulars: HepG2 TCF/beta-catenin cis-reporter transcription, actives raise or lower the signal. The method, boiled down:
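HepG2 cells transiently transfected with multiple cis-promoter-regulated reporter transcription units, so endogenous transcription factor activity is measured. Reporter mRNA read 24 hours after dosing by RT-PCR, fluorescent labelling and capillary electrophoresis; bidirectional fitting against DMSO.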

The nature of experiment [10]: ATG_TAL_CIS: Attagene CIS-FACTORIAL HepG2 Assay for human TAL Basal Promoter (AID 2282966).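 Further: background control endpoint measuring basal TAL promoter reporter mRNA not a specific factor.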 Particulars: HepG2 Attagene cis-factorial TAL promoter reporter; actives raise or lower the signal. The method, boiled down:
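Background-control endpoint: basal TAL promoter reporter transcripts in transiently transfected HepG2, measured 24 h after dosing. Read-out by RT-PCR with fluorescent primer extension and capillary electrophoresis; gain or loss of signal fitted relative to DMSO.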

Experiment [11] can be described thus: ATG_VDRE_CIS: Attagene CIS-FACTORIAL HepG2 Assay for human Vitamin D Receptor Element (VDRE) (AID 2282968). Particulars: HepG2 VDRE cis-reporter transcription, actives raise or lower the signal. The method, boiled down: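 Steps: transfect HepG2 with multiple reporter transcription units; dose chemicals 24 h; isolate RNA; RT-PCR; label with 6-FAM primer extension; HpaI digest; capillary electrophoresis. Curves fitted both directions against DMSO.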

Experiment [12] addresses Transcriptional activator Myb (Homo sapiens) (UniProt P10242). Kind of experiment: ATG_Myb_CIS: Attagene CIS-FACTORIAL HepG2 Assay for human Myeloblastosis (Myb) Proto-Oncogene Transcription Factor (AID 2282986). Particulars: HepG2 Attagene CIS-FACTORIAL Myb reporter transcription; actives raise or lower the signal. The method in brief:
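Transiently transfected HepG2 cells carrying a multiplexed cis-promoter reporter set report endogenous Myb activity after 24 h compound exposure. Reporter mRNA is read by RT-PCR with capillary electrophoresis of fluorescent products, fitted bidirectionally against DMSO.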

Experiment [13] deals with Nuclear respiratory factor 1 (Homo sapiens) (UniProt Q16656). In words: ATG_NRF1_CIS: Attagene CIS-FACTORIAL HepG2 Assay for human Nuclear Respiratory Factor 1 (NRF1) Orphan Gene (AID 2282987). Particulars: HepG2 NRF1 cis-element reporter, Attagene multiplex; actives raise or lower the signal. The method, boiled down: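 HepG2 cells transiently transfected with multiple cis-regulated reporter units, exposed 24 h. Reporter mRNAs measured by RT-PCR, fluorescent labelling, HpaI digestion and capillary electrophoresis; bidirectional fitting against DMSO.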

The nature of experiment [14]: ATG_NFI_CIS: Attagene CIS-FACTORIAL HepG2 Assay for human Nuclear Factor I (NFI) (AID 2282989). Particulars: HepG2 cis-regulatory reporter, NFI response element transcription; actives raise or lower the signal. The method in brief: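 Read-out: reporter mRNA via RT-PCR plus capillary electrophoresis with fluorescence detection. Transiently transfected HepG2 (endogenous TF activity on cis promoters), 24 h compound exposure; gain or loss of signal fitted against DMSO.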

Experiment [15] concerns the target Myc proto-oncogene protein (Homo sapiens) (UniProt P01106). In words: ATG_Myc_CIS: Attagene CIS-FACTORIAL HepG2 Assay for human Myelocytomatosis (Myc) Proto-Oncogene Transcription Factor (AID 2282990). Particulars: HepG2, Attagene cis-reporter transcription factor activity; actives raise or lower the signal. The method in brief: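 HepG2 cells transiently transfected with multiple cis-promoter-driven reporter transcription units, so endogenous TF activity is read. After 24 h compound exposure, reporter mRNA was quantified by RT-PCR, 6-FAM labelling, HpaI digestion and capillary electrophoresis; bidirectional fit versus DMSO.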

The nature of experiment [16]: ATG_NRF2_ARE_CIS: Attagene CIS-FACTORIAL HepG2 Assay for human Nuclear Factor Erythroid 2 Related Factor 2 (NFR2) response to Antioxidant Response Elements (ARE) (AID 2282992).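 On AC50: reporter mRNA level measured by RT-PCR and capillary electrophoresis fluorescence.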 Particulars: HepG2 Attagene ARE/NRF2 reporter, transcription factor activity; actives raise or lower the signal. The method, boiled down:
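Endogenous transcription factor activity in human liver HepG2 cells is tracked via a cis-element-driven reporter within a multiplexed set. mRNA induction is read by RT-PCR and capillary electrophoresis after 24 h, with DMSO as baseline.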

The nature of experiment [17]: ATG_Oct_MLP_CIS: Attagene CIS-FACTORIAL HepG2 Assay for human Octamer-Binding Transcription Factor (Oct) (AID 2282993). Particulars: HepG2 Attagene cis-factorial Oct reporter, mRNA; actives raise or lower the signal. The method in brief:
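Read-out: reporter mRNA via RT-PCR plus capillary electrophoresis of 6-FAM-labelled fragments. Transiently transfected HepG2, 24 h exposure, endogenous TF activity on cis elements. Gain or loss of signal fitted relative to DMSO.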

In experiment [18] the target is Nuclear receptor subfamily 1 group I member 2 (Homo sapiens) (UniProt O75469). Kind of experiment: ATG_PXR_TRANS: Attagene TRANS-FACTORIAL HepG2 Assay for human Pregnane X Receptor (PXR) (AID 2283008; active means hit-call score of the fitted dose curve at least 0.9, where 1 is the maximum). The method, boiled down:
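HepG2 transfected (FuGene 6) with GAL4-UAS reporter units + PXR-Gal4 chimera; dosed 24 h. Total RNA → oligo(dT) RT → PCR → 6-FAM primer extension → HpaI cut → CE. Gain-of-signal vs DMSO.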

Experiment [19] is described as follows: ATG_XTT_Cytotoxicity: Cytotoxicity Assessment in the Attagene TRANS-FACTORIAL HepG2 Assay (AID 2283584; active means hit-call score of the fitted dose curve at least 0.9, where 1 is the maximum). The method in brief: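 Viability endpoint from XTT after 24 h chemical exposure of reporter-transfected human HepG2 liver cells; signal loss fitted relative to DMSO negative control.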
Experiment [20] addresses Cellular tumor antigen p53 (Homo sapiens) (UniProt P04637). In words: ATG_p53_CIS: Attagene CIS-FACTORIAL HepG2 Assay for human p53 Transcription Factor (AID 2282994). Particulars: HepG2 p53 cis-element reporter, Attagene mRNA; actives raise or lower the signal. The method in brief: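 Steps: transfect HepG2 with multiplexed cis reporter constructs; dose chemicals 24 h; extract RNA, reverse-transcribe, PCR-amplify reporter sequences; FAM-label, HpaI-digest, resolve fragments by CE. Activity fitted both directions relative to DMSO.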

SMILES strings stand for the structures. Records with an inconclusive call do not appear. Active and inactive are the calls of the source. How the source made its calls, unless noted: active means hit-call score of the fitted dose curve at least 0.9, where 1 is the maximum; inactive means score below 0.9.

Sequence of Nuclear respiratory factor 1 (Homo sapiens) (Q16656 whole entry, looked up): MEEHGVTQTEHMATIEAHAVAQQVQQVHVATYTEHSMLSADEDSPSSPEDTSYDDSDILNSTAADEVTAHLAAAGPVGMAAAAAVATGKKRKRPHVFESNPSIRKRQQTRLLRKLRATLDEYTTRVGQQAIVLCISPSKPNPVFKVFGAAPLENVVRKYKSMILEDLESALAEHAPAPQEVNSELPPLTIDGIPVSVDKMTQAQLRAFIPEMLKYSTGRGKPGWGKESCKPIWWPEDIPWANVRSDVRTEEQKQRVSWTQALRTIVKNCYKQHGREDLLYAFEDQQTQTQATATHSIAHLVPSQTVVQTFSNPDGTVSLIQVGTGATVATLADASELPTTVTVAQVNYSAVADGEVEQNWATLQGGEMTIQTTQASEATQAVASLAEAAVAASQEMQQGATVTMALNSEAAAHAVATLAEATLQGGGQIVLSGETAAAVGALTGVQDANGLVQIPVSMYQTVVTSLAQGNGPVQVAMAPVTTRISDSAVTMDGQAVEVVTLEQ
Sequence of Hepatocyte nuclear factor 3-beta (Homo sapiens) (Q9Y261 whole entry, looked up): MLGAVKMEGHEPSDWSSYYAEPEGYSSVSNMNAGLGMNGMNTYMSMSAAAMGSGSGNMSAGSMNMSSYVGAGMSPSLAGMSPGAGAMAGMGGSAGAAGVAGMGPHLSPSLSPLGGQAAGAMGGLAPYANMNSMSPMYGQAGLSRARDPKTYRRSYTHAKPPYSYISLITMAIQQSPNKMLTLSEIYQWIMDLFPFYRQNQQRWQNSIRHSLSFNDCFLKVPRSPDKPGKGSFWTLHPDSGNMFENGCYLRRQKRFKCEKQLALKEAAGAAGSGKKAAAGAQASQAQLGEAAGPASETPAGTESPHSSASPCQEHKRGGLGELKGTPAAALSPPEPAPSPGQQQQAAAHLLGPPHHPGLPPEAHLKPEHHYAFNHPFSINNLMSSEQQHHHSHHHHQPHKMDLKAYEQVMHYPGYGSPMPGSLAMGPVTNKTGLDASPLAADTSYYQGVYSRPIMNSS
Sequence of Signal transducer and activator of transcription 3 (Homo sapiens) (P40763 whole entry, looked up): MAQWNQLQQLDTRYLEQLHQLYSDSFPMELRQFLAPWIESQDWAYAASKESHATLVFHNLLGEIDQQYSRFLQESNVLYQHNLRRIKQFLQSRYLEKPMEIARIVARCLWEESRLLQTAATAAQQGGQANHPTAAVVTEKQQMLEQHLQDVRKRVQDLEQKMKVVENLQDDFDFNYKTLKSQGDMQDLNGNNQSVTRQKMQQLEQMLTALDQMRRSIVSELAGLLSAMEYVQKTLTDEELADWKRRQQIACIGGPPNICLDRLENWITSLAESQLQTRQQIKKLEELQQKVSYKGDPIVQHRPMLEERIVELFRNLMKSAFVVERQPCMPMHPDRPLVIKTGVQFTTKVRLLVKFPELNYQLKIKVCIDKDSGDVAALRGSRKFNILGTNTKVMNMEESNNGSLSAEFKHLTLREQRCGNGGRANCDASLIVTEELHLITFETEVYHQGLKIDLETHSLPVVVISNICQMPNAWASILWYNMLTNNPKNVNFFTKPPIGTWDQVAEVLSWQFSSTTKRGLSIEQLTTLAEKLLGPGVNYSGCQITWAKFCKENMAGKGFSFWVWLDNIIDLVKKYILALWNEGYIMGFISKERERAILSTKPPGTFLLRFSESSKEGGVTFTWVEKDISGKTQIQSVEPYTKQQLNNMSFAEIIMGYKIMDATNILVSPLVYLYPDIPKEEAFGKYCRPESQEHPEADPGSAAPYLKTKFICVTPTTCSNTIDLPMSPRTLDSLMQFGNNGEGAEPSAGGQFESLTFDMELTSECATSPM
Sequence of Heat shock factor protein 1 (Homo sapiens) (Q00613 whole entry, looked up, the tested form may be a part): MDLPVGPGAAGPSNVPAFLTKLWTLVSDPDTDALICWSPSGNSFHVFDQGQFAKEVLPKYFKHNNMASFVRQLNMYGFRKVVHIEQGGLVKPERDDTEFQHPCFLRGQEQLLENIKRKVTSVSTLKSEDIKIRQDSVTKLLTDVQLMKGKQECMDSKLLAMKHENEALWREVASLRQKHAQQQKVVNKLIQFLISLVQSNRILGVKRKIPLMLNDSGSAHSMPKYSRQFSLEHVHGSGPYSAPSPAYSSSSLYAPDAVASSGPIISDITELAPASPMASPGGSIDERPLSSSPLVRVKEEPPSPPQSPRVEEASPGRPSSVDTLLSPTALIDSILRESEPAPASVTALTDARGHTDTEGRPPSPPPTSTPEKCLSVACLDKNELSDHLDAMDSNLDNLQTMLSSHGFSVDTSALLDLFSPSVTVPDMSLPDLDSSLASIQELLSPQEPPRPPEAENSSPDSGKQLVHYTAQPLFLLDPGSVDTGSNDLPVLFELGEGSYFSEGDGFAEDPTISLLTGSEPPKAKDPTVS
Sequence of Transcriptional activator Myb (Homo sapiens) (P10242 whole entry, looked up): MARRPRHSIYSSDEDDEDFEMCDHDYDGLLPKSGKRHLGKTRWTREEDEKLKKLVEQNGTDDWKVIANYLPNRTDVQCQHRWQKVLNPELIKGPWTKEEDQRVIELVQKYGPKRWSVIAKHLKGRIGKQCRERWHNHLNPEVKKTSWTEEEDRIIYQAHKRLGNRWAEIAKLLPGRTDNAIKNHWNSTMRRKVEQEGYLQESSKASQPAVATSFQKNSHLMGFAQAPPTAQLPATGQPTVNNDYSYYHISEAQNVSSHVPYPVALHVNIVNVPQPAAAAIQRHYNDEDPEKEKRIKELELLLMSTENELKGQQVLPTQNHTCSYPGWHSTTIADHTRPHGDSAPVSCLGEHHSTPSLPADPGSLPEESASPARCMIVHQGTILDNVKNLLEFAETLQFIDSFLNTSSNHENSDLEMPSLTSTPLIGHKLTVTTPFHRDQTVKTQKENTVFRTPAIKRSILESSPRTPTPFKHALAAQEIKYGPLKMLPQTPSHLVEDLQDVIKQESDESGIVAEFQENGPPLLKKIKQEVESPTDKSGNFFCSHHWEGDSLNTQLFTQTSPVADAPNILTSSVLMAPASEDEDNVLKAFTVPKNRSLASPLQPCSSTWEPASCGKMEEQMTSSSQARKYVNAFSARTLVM
Sequence of Cellular tumor antigen p53 (Homo sapiens) (P04637 whole entry, looked up, the tested form may be a part): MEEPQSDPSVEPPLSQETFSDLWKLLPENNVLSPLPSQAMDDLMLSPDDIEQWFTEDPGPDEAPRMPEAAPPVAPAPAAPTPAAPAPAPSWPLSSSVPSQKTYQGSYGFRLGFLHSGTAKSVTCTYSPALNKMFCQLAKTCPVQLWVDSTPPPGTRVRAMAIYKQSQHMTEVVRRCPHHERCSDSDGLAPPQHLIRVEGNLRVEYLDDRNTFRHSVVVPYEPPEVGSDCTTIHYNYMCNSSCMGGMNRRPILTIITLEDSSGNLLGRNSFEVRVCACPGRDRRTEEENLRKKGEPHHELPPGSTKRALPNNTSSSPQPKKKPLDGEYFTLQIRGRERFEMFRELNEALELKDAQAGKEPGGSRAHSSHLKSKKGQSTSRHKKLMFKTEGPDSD
Sequence of Nuclear receptor subfamily 1 group I member 2 (Homo sapiens) (O75469 whole entry, looked up, the tested form may be a part): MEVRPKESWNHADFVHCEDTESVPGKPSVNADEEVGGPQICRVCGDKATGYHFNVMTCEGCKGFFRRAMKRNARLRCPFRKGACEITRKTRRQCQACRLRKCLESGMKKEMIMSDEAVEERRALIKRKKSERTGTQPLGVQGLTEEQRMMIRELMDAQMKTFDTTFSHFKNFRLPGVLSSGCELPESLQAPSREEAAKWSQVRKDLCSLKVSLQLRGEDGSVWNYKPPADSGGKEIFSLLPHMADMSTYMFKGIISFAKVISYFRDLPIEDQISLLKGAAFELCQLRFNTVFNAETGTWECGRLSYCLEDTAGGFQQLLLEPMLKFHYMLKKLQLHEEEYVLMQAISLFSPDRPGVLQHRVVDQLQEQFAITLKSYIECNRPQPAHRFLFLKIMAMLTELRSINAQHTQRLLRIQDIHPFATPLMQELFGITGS
Sequence of Transcription factor Sp1 (Homo sapiens) (P08047 whole entry, looked up): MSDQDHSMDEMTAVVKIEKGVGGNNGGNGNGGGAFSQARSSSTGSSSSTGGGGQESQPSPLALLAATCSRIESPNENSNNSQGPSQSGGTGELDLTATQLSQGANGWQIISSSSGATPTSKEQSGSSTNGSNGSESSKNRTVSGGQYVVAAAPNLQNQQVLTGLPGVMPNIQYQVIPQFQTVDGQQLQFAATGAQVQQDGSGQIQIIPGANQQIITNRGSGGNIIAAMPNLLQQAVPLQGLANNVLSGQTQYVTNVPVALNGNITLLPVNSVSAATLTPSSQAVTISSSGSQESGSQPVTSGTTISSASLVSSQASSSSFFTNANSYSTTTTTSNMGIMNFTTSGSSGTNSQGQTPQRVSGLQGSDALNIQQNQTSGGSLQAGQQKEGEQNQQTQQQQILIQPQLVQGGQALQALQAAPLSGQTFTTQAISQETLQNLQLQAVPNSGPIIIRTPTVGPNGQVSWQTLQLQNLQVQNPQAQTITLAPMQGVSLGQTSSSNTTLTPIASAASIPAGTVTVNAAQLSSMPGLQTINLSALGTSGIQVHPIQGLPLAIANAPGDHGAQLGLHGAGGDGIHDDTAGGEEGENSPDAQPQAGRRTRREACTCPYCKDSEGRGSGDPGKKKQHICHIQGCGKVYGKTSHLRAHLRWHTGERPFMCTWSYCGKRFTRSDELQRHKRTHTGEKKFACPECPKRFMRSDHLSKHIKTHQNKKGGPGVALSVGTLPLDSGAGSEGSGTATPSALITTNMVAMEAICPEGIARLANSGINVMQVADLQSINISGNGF
Sequence of Myc proto-oncogene protein (Homo sapiens) (P01106 whole entry, looked up): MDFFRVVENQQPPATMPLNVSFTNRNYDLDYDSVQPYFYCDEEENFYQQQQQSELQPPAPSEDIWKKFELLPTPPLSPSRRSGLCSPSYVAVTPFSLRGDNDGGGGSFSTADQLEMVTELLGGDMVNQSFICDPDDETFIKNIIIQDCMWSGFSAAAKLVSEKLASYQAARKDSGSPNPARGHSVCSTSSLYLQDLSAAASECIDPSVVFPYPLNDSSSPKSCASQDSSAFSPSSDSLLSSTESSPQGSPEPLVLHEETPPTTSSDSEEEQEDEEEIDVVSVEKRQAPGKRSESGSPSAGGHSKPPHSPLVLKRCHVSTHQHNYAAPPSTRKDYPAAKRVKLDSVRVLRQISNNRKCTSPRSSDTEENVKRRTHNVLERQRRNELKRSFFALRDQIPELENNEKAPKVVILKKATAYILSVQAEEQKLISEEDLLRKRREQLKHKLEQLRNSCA

Consider `CCOc1ccc2c(c1)C(C)CC(C)(C)N2` (configuration not stated), for which the molecule was classed as inactive in experiment [1], in [2], in experiment [3], in [4], in experiment [5] and in experiment [6]. Further, the molecule was called inactive in experiment [7], in experiment [8], in experiment [9], in experiment [10], in experiment [12] and in experiment [13]. For the same molecule, the molecule was classed as inactive in experiment [14], in [15], in experiment [16], in [17] and in experiment [19]. Moreover, the AC50 – broadly, the concentration at which the activity in the assay is half-maximal – in experiment [11] is 34 µM (active); in experiment [18] it was 3.63 µM (active).
Consider `C=CN1CCCCCC1=O`, for which the molecule was classed as inactive in experiment [1], in experiment [2], in [3], in experiment [4], in experiment [5] and in experiment [6]. Besides, the call in [7], in experiment [8], in experiment [9], in experiment [10], in experiment [11] and in experiment [12] was inactive. For the same molecule, the outcome in experiment [13], in experiment [14], in experiment [15], in [16], in experiment [17] and in experiment [20] was inactive. Besides, the outcome in experiment [18] and in experiment [19] was inactive.
`CCCCCCCCCC/C=C/C1CC(=O)OC1=O` (configuration not stated): the call in [1], in experiment [2], in experiment [3], in [4], in [5] and in [6] was inactive. For the same molecule, the outcome in experiment [7], in experiment [8], in [9], in [10], in experiment [11] and in experiment [12] was inactive. For the same molecule, the molecule was classed as inactive in experiment [13], in [14], in [15], in [17], in [20] and in experiment [19]. Besides, the half-maximal activity concentration (AC50) in experiment [16] is 79.8 µM (active).
Take `CCO[Si](OCC)(OCC)c1ccccc1`: the result in experiment [1], in experiment [2], in [3], in [4], in experiment [5] and in experiment [6] was inactive. The result in experiment [7], in experiment [8], in [9], in experiment [10], in experiment [11] and in experiment [12] was inactive. Moreover, the result in [13], in experiment [14], in experiment [15], in [16], in experiment [17] and in experiment [20] was inactive. For the same molecule, the molecule was called inactive in experiment [18].

The record behind these values is PubChem BioAssay (EPA / NIEHS).
